Test results reported in PubChem BioAssay AID694 (Emory University Molecular Libraries Screening Center, 2007).
Screen size: about 1,300 compounds; about 25 (2%) were called active. The rule behind the calls is not given here. Many of the other results were omitted from the sample, so actives are more common in it than they were.

Biological target: Estrogen receptor (Homo sapiens) (UniProt P03372)
Assay: blockers of coactivator recruitment to ERα – biochemical, LOPAC library, TR-FRET, primary screen (AID 694);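 note: receptor was agonist-bound with estradiol present during the assay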
Settings: TR-FRET ERalpha-coactivator peptide binding, stronger effect = higher value

Chain of Estrogen receptor (Homo sapiens) (P03372 whole entry, looked up): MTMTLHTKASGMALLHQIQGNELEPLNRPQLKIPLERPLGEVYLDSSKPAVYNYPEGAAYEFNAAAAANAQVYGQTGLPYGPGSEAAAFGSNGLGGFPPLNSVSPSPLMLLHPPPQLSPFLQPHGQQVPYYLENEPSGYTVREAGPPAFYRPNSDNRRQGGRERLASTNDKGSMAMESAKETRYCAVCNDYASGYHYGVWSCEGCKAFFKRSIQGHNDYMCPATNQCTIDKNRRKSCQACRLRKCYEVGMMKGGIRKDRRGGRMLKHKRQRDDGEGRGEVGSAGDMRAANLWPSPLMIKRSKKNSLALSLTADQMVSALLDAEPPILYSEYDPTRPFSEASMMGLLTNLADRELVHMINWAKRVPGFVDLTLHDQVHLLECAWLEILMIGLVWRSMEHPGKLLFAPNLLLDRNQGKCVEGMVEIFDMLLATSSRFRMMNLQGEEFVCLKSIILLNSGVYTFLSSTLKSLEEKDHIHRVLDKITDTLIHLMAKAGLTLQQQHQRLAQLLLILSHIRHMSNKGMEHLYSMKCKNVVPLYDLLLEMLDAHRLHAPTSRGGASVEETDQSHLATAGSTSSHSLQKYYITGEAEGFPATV

**Q.** Which inhibition (at 45 µM) does the source give for `C[N+](C)(C)CC=O` here?
**A.** 0.73% (inactive)

**Q.** And the inhibition (inhibition, at 15 µM)?
**A.** -1.9%

**Q.** For `CN1CCN(c2nc3cc(C(F)(F)F)ccc3n3cccc23)CC1`, which inhibition (at 45 µM) is on record?
**A.** -8.98% (inactive)

**Q.** What about the inhibition (inhibition, at 15 µM) of the same compound?
**A.** -4.03%

**Q.** Which results are given for `CC(C)(Sc1ccc(CCN(CCCCC2CCCCC2)C(=O)NC2CCCCC2)cc1)C(=O)O`?
**A.** inhibition (at 45 µM): 43.1% (inactive); inhibition (inhibition, at 15 µM): 8.46%

**Q.** Which inhibition (at 45 µM) does the source give for `O=S(=O)(O)C1CCNCC1` here?
**A.** 1.25% (inactive)

**Q.** What about the inhibition (inhibition, at 15 µM) of the same compound?
**A.** 4.59%

**Q.** Which results are given for `NCCSSCCN`?
**A.** inhibition (at 45 µM): -10.9% (inactive); inhibition (inhibition, at 15 µM): -6.09%

**Q.** With `COC(=O)[C@H](NC(=O)c1cc(-c2ccccc2)nc2ccccc12)c1ccccc1` as the compound, how does the inhibition (at 45 µM) read?
**A.** 1.85% (inactive)

**Q.** And the inhibition (inhibition, at 15 µM)?
**A.** 2.38%

**Q.** What does the source list for `NCCCS(=O)(=O)O`?
**A.** inhibition (at 45 µM): -5.28% (inactive); inhibition (inhibition, at 15 µM): -0.89%

**Q.** With `CCCCCCC/C=C\CCCCCCCCC(=O)O` as the compound, how does the inhibition (at 45 µM) read?
**A.** 63.2% (inactive)

**Q.** And the inhibition (inhibition, at 15 µM)?
**A.** 46.6%

**Q.** With `NC(N)=NC(N)=Nc1cccc(Cl)c1` as the compound, how does the inhibition (at 45 µM) read?
**A.** -5.64% (inactive)

**Q.** What about the inhibition (inhibition, at 15 µM) of the same compound?
**A.** -4.32%

**Q.** Which inhibition (at 45 µM) does the source give for `C[C@@H](NC(=O)/C(C#N)=C/c1ccc(O)c(O)c1)c1ccccc1` here?
**A.** 2.49% (inactive)

**Q.** What about the inhibition (inhibition, at 15 µM) of the same compound?
**A.** 3.07%

**Q.** `O=C(O)c1cc([N+](=O)[O-])ccc1NCCCc1ccccc1` was tested. Which inhibition (at 45 µM) did it give?
**A.** 1.89% (inactive)

**Q.** What about the inhibition (inhibition, at 15 µM) of the same compound?
**A.** -3.54%

**Q.** `OCC1O[C@H](O)C(Cl)C(O)C1O` (some centres undefined) was tested. Which inhibition (at 45 µM) did it give?
**A.** 2.62% (inactive)

**Q.** And the inhibition (inhibition, at 15 µM)?
**A.** 2.64%

**Q.** `CCCCCCCCCCC/C=C\C(C)(C)/C=C\CCCC(=O)O` was tested. Which inhibition (at 45 µM) did it give?
**A.** 33.3% (inactive)

**Q.** What about the inhibition (inhibition, at 15 µM) of the same compound?
**A.** 17.4%

**Q.** Which results are given for `CC(CCc1ccccc1)NCC(O)c1ccc(O)c(C(N)=O)c1` (centres undefined)?
**A.** inhibition (at 45 µM): 5.4% (inactive); inhibition (inhibition, at 15 µM): 3.9%

**Q.** What does the source list for `CC(C)C[C@H](NC(=O)[C@@H](O)[C@H](N)Cc1ccccc1)C(=O)O`?
**A.** inhibition (at 45 µM): -3.72% (inactive); inhibition (inhibition, at 15 µM): 0.08%

**Q.** What does the source list for `Cc1nc(N=Nc2ccc(C(=O)O)cc2)c(COP(=O)(O)O)c(C=O)c1O`?
**A.** inhibition (at 45 µM): 6.52% (inactive); inhibition (inhibition, at 15 µM): -0.22%

**Q.** For `NCCNS(=O)(=O)c1cccc2cnccc12`, which inhibition (at 45 µM) is on record?
**A.** -4.68% (inactive)

**Q.** What about the inhibition (inhibition, at 15 µM) of the same compound?
**A.** -3.64%

**Q.** With `N.N.N.N.N.N.N.N.N.N.N.N.N.N.O.O.[Cl-].[Cl-].[Cl-].[Cl-].[Cl-].[Cl-].[Ru+4].[Ru+5].[Ru+5]` as the compound, how does the inhibition (at 45 µM) read?
**A.** 100% [fluorescence artefact?] (active)

**Q.** What about the inhibition (inhibition, at 15 µM) of the same compound?
**A.** 99.8%

**Q.** How did the inhibition (at 45 µM) turn out when `Cc1nc(N=Nc2cc(S(=O)(=O)O)c3cc([N+](=O)[O-])cc(S(=O)(=O)O)c3c2)c(COP(=O)(O)O)c(C=O)c1O` was run?
**A.** 60.6% (inactive)

**Q.** And the inhibition (inhibition, at 15 µM)?
**A.** 46.2%

**Q.** What does the source list for `CC(=O)N1CCN(c2ccc(OC[C@H]3CO[C@](Cn4ccnc4)(c4ccc(Cl)cc4Cl)O3)cc2)CC1`?
**A.** inhibition (at 45 µM): -0.23% (inactive); inhibition (inhibition, at 15 µM): 1.67%

**Q.** With `O=C(Nc1cc(C(=O)Nc2ccc(S(=O)(=O)O)cc2S(=O)(=O)O)cc(C(=O)Nc2ccc(S(=O)(=O)O)cc2S(=O)(=O)O)c1)Nc1cc(C(=O)Nc2ccc(S(=O)(=O)O)cc2S(=O)(=O)O)cc(C(=O)Nc2ccc(S(=O)(=O)O)cc2S(=O)(=O)O)c1` as the compound, how does the inhibition (at 45 µM) read?
**A.** 22.9% (inactive)

**Q.** What about the inhibition (inhibition, at 15 µM) of the same compound?
**A.** 17.2%

**Q.** For `OC[C@H]1O[C@@H](n2cnc3c(NC4CCCC4)ncnc32)C(O)[C@H]1O` (some centres undefined), which inhibition (at 45 µM) is on record?
**A.** -0.88% (inactive)

**Q.** And the inhibition (inhibition, at 15 µM)?
**A.** 3.03%

**Q.** Which results are given for `Oc1cc(O)c2c(c1)O[C@H](c1ccc(O)c(O)c1)[C@@H](O)C2`?
**A.** inhibition (at 45 µM): 26.6% (inactive); inhibition (inhibition, at 15 µM): 10.3%

**Q.** What does the source list for `NC(=NCc1ccc(Cl)c(Cl)c1)NC(=O)c1nc(Cl)c(N)nc1N`?
**A.** inhibition (at 45 µM): 2.8% (inactive); inhibition (inhibition, at 15 µM): -1.44%

**Q.** With `CC(=O)NCCc1ccc(O)c(O)c1` as the compound, how does the inhibition (at 45 µM) read?
**A.** -22% (inactive)

**Q.** And the inhibition (inhibition, at 15 µM)?
**A.** -4.7%

**Q.** Which results are given for `Cc1c(C)c2c(c(C)c1O)CCC(C)(CN1CCN(c3cc(N4CCCC4)nc(N4CCCC4)n3)CC1)O2` (centres undefined)?
**A.** inhibition (at 45 µM): -11.9% (inactive); inhibition (inhibition, at 15 µM): -0.19%

**Q.** Which inhibition (at 45 µM) does the source give for `Nc1ccc(N2C(=O)c3ccccc3C2=O)c(Cl)c1` here?
**A.** -4.66% (inactive)

**Q.** What about the inhibition (inhibition, at 15 µM) of the same compound?
**A.** -3.36%
